The record followed here is PubChem BioAssay (NCATS).

Molecules are shown by their SMILES. Records with an inconclusive call do not appear. A number with no mark means an inactive call. Active and inactive are the calls of the source. Calls come from the whole dose curve; as a rule, active = well fitted curve in the direction sought with a large enough effect; inconclusive = small, poorly fitted or top-dose-only effect, or another doubt; inactive = no such curve, though single readings can be large; an effect the other way counts as inactive or inconclusive.
Note: nearly all actives have a fitted effect of over 35% in size.
Potency is the fitted concentration of half-maximal effect.

One test can be described thus: Quantitative highthroughput screen to assess conditional lethalithy of P12 Ichikawa cells grown in RPMI1640 with untreated serum (RPMI+s) (AID 1963881).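 For viability: 100% = DMSO wells and 0% = empty wells without cells.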 Conditions: ATP luminescence, 48 h; Potency: viability; series mostly up to 45.8 µM; viability: at the top concentration. The essentials:
(§1)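 Each medium arm—HPLM with 10% dialyzed FBS, or RPMI1640 with 5 mM glucose and 10% untreated or dialyzed FBS—was screened against an 11-point, 3-fold compound titration for 48 h at 37 °C, with CellTiter-Glo luminescence as endpoint.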
With `CCOC(=O)N1CCN([N+]([O-])=NOc2ccc([N+](=O)[O-])cc2C#N)CC1`, the Potency was 1.05 µM (active).
On to `CCNC(=O)Nc1ccc(Oc2ncnc(N)c2C=NOC)cc1Cl`, for which the “viability” value was 112%.
In the case of `O=C(NC[C@H](O)CN1CCc2ccccc2C1)c1cc(NC2COC2)ncn1`, the “viability” value is 79.5%.
Turning to `CCN(CC)CC#CCOC(=O)C(O)(c1ccccc1)C1CCCCC1` (stereo not given), the “viability” value was 85.9%.
For `CNC(=O)c1ccc(-c2cnc3ncc(Cc4ccc5ncccc5c4)n3n2)cc1F`, the “viability” value is 99.6%.
Regarding `COc1ccc(CCN2CCN(CCCc3ccccc3)CC2)cc1OC`, the “viability” value is 95.3%.
For `CC(S)C(=O)NCC(=O)O` (stereo not given), the “viability” value is 93.7%.
Consider `O=c1c(-c2ccc(O)cc2)coc2cc(OC3O[C@H](CO)[C@H](O)[C@H](O)[C@H]3O)cc(O)c12` (stereo not given in full), for which the “viability” value was 104%.
Turning to `NNc1nncc2ccccc12`, the “viability” value is 98.2%.
Consider `Nc1ccn(C2CO[C@H](CO)O2)c(=O)n1` (stereo not given in full), for which the “viability” value is 103%.
For the molecule `CC(=O)NC[C@H]1CN(c2ccc(N3CCOCC3)c(F)c2)C(=O)O1`, the “viability” value was 98.8%.
With `COc1ccc([C@@H]2CC(=O)c3c(O)cc(O[C@@H]4O[C@H](CO[C@@H]5O[C@@H](C)[C@H](O)[C@@H](O)[C@@H]5O)[C@@H](O)[C@H](O)[C@@H]4O)cc3O2)cc1O`, the Potency entry is “inactive”.
Turning to `O=C(NCCO[N+](=O)[O-])c1cccnc1`, the “viability” value was 95.3%.
The same measure, in the same setting: the value for `N#C[C@H]1C[C@H]2C[C@@H]2N1C(=O)[C@@H](N)C12CC3CC(CC(O)(C3)C1)C2` was 93.2%; that for `COc1nccc(-c2c(-c3ccc(F)cc3)ncn2C2CCC(O)CC2)n1` (stereo not given) was 89.2%.
Consider `CSc1cccc(Nc2ncc3cc(-c4c(Cl)cccc4Cl)c(=O)n(C)c3n2)c1`, for which the “viability” value was 94.4%.
With `COc1cc(Nc2ncc3c(n2)-c2ccc(Cl)cc2C(c2c(F)cccc2OC)=NC3)ccc1C(=O)O`, the Potency is 0.059 µM (active).

A further test is described as follows: Quantitative highthroughput screen to assess conditional lethalithy of SEM cells grown in Human Plasma-Like Medium with dialyzed fetal bovine serum (HPLM+ds) (AID 1963882). Conditions: SEM B-ALL cells in HPLM+ds, CellTiter-Glo viability, 48 h; series mostly up to 45.8 µM; viability: at the top concentration. The gist of the method: as §1
A general note: In ATP-based viability assays light output follows the ATP content of the culture.
Turning to `CC(C)c1noc(N2CCC(COc3ccc(-c4ccc(S(C)(=O)=O)cc4)nc3)CC2)n1`, the “viability” value is 102%.
`CCOC(=O)N1CCN([N+]([O-])=NOc2ccc([N+](=O)[O-])cc2C#N)CC1`: the Potency is 1.18 µM (active).
On to `CCNC(=O)Nc1ccc(Oc2ncnc(N)c2C=NOC)cc1Cl`, for which the Potency was 1.05 µM (active).
On to `CCN(CC)CC#CCOC(=O)C(O)(c1ccccc1)C1CCCCC1` (stereo not given), for which the “viability” value is 86.5%.
As for `COc1ccc(CCN2CCN(CCCc3ccccc3)CC2)cc1OC`, the “viability” value is 100%.
Same read-out and setting: under `NNc1nncc2ccccc12` stands 107%.
With `Nc1ccn(C2CO[C@H](CO)O2)c(=O)n1` (stereo not given in full), the “viability” value is 94.3%.
Regarding `CC(=O)NC[C@H]1CN(c2ccc(N3CCOCC3)c(F)c2)C(=O)O1`, the “viability” value was 113%.
`O=C(NCCO[N+](=O)[O-])c1cccnc1`: the “viability” value is 98.4%.
Consider `O=c1[nH]cc(F)c(=O)[nH]1`, for which the Potency is 9.35 µM (active).

Another test is described as follows: Quantitative highthroughput screen to assess conditional lethalithy of SEM cells grown in RPMI1640 with unreated serum (RPMI+s) (AID 1963883).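 For viability: 100% = DMSO wells and 0% = empty wells without cells.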 As to conditions: SEM B-ALL cells, CellTiter-Glo viability, 48 h; series mostly up to 45.8 µM; viability: at the top concentration. The gist of the method:
as §1
In the case of `CCOC(=O)N1CCN([N+]([O-])=NOc2ccc([N+](=O)[O-])cc2C#N)CC1`, the Potency was 1.05 µM (active).
Turning to `CCN(CC)CC#CCOC(=O)C(O)(c1ccccc1)C1CCCCC1` (stereo not given), the “viability” value was 87%.
The same measure, in the same setting: under `CNC(=O)c1ccc(-c2cnc3ncc(Cc4ccc5ncccc5c4)n3n2)cc1F` stands 88.3%; under `COc1ccc(CCN2CCN(CCCc3ccccc3)CC2)cc1OC`, 87.9%.
In the case of `CS(=O)(=O)OCCCCOS(C)(=O)=O`, the Potency was 20.9 µM (active).
In the case of `O=c1c(-c2ccc(O)cc2)coc2cc(OC3O[C@H](CO)[C@H](O)[C@H](O)[C@H]3O)cc(O)c12` (stereo not given in full), the “viability” value was 99.8%.
Consider `CC(=O)NC[C@H]1CN(c2ccc(N3CCOCC3)c(F)c2)C(=O)O1`, for which the “viability” value is 106%.
In the case of `COc1ccc([C@@H]2CC(=O)c3c(O)cc(O[C@@H]4O[C@H](CO[C@@H]5O[C@@H](C)[C@H](O)[C@@H](O)[C@@H]5O)[C@@H](O)[C@H](O)[C@@H]4O)cc3O2)cc1O`, the “viability” value is 111%.
Take `O=C(NCCO[N+](=O)[O-])c1cccnc1`: the “viability” value was 94%.
With `O=c1[nH]cc(F)c(=O)[nH]1`, the Potency was 9.35 µM (active).
As for `COc1nccc(-c2c(-c3ccc(F)cc3)ncn2C2CCC(O)CC2)n1` (stereo not given), the Potency was 5.26 µM (active).

A short description of another test: Quantitative highthroughput screen to assess conditional lethalithy of SEM cells grown in RPMI1640 with dialyzed fetal bovine serum (RPMI+ds) (AID 1963884).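 For viability: 100% = DMSO control wells and 0% = empty wells without cells.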 Conditions: SEM B-ALL cells, RPMI+dialyzed FBS, CellTiter-Glo viability, 48 h; series mostly up to 45.8 µM; viability: at the top concentration. The essentials:
as §1
Take `CCOC(=O)N1CCN([N+]([O-])=NOc2ccc([N+](=O)[O-])cc2C#N)CC1`: the Potency is 1.05 µM (active).
Same read-out and setting: under `CCNC(=O)Nc1ccc(Oc2ncnc(N)c2C=NOC)cc1Cl` stands 0.935 µM (active).
Regarding `CCN(CC)CC#CCOC(=O)C(O)(c1ccccc1)C1CCCCC1` (stereo not given), the “viability” value was 81.2%.
With `CNC(=O)c1ccc(-c2cnc3ncc(Cc4ccc5ncccc5c4)n3n2)cc1F`, the “viability” value is 104%.
The same measure, in the same setting: the value for `COc1ccc(CCN2CCN(CCCc3ccccc3)CC2)cc1OC` was 85.7%.
On to `CS(=O)(=O)OCCCCOS(C)(=O)=O`, for which the Potency was 20.9 µM (active).
Take `O=c1c(-c2ccc(O)cc2)coc2cc(OC3O[C@H](CO)[C@H](O)[C@H](O)[C@H]3O)cc(O)c12` (stereo not given in full): the “viability” value is 104%.
As to `CC(=O)NC[C@H]1CN(c2ccc(N3CCOCC3)c(F)c2)C(=O)O1`, the “viability” value was 109%.
`COc1ccc([C@@H]2CC(=O)c3c(O)cc(O[C@@H]4O[C@H](CO[C@@H]5O[C@@H](C)[C@H](O)[C@@H](O)[C@@H]5O)[C@@H](O)[C@H](O)[C@@H]4O)cc3O2)cc1O`: the “viability” value is 101%.
Still for that read-out and setting: the value for `O=C(NCCO[N+](=O)[O-])c1cccnc1` was 96.2%; that for `N#C[C@H]1C[C@H]2C[C@@H]2N1C(=O)[C@@H](N)C12CC3CC(CC(O)(C3)C1)C2` was 92.9%.
As to `O=c1[nH]cc(F)c(=O)[nH]1`, the Potency was 10.5 µM (active).

What is called viability is a read-out of living cells in per cent, often relative to untreated cells.
